Measurements: PubChem BioAssay AID504333 (National Center for Advancing Translational Sciences (NCATS), 2011)
Values joined by “and” are separate entries in the source; they are usually repeats but may differ in a detail not shown here. Identical values can stand only once. Among all 360,000 compounds or so, about 16,000 (4.4%) were called active. About 9% were inconclusive and are not listed. The sample holds actives, similar compounds and a random draw of the others, so the mix is not that of the screen. Calls come from the whole dose curve; as a rule, active = well fitted inhibition curve with a large enough effect; inconclusive = small, poorly fitted or top-dose-only effect; inactive = no such curve, though single readings can be large or run the other way. More than one record can exist for a structure, and the calls need not agree.

These molecules were tested against Bromodomain adjacent to zinc finger domain protein 2B (Homo sapiens) (UniProt Q9UIF8) (assay: qHTS Assay for Inhibitors of BAZ2B). Conditions: AlphaScreen BAZ2B-H3K14Ac peptide displacement; series mostly up to 114 µM; activity change, negative = inhibition: at the top concentration.
How it was run: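 Inhibition is scored as reduced AlphaScreen emission. The BAZ2B/b-H3(5-23)K14Ac complex (50 nM each) in PBS pH 7.4, 0.01% Tween-20 meets compound (up to 110 uM) for 30 min at RT before bead addition.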
% is set by controls: 0 for no effect and ±100 for the full control effect; potency is the fitted concentration of half-maximal effect.
Note: nearly all actives have a fitted effect of over 60% in size.

Sequence of Bromodomain adjacent to zinc finger domain protein 2B (Homo sapiens) (Q9UIF8 whole entry, looked up, the tested form may be a part): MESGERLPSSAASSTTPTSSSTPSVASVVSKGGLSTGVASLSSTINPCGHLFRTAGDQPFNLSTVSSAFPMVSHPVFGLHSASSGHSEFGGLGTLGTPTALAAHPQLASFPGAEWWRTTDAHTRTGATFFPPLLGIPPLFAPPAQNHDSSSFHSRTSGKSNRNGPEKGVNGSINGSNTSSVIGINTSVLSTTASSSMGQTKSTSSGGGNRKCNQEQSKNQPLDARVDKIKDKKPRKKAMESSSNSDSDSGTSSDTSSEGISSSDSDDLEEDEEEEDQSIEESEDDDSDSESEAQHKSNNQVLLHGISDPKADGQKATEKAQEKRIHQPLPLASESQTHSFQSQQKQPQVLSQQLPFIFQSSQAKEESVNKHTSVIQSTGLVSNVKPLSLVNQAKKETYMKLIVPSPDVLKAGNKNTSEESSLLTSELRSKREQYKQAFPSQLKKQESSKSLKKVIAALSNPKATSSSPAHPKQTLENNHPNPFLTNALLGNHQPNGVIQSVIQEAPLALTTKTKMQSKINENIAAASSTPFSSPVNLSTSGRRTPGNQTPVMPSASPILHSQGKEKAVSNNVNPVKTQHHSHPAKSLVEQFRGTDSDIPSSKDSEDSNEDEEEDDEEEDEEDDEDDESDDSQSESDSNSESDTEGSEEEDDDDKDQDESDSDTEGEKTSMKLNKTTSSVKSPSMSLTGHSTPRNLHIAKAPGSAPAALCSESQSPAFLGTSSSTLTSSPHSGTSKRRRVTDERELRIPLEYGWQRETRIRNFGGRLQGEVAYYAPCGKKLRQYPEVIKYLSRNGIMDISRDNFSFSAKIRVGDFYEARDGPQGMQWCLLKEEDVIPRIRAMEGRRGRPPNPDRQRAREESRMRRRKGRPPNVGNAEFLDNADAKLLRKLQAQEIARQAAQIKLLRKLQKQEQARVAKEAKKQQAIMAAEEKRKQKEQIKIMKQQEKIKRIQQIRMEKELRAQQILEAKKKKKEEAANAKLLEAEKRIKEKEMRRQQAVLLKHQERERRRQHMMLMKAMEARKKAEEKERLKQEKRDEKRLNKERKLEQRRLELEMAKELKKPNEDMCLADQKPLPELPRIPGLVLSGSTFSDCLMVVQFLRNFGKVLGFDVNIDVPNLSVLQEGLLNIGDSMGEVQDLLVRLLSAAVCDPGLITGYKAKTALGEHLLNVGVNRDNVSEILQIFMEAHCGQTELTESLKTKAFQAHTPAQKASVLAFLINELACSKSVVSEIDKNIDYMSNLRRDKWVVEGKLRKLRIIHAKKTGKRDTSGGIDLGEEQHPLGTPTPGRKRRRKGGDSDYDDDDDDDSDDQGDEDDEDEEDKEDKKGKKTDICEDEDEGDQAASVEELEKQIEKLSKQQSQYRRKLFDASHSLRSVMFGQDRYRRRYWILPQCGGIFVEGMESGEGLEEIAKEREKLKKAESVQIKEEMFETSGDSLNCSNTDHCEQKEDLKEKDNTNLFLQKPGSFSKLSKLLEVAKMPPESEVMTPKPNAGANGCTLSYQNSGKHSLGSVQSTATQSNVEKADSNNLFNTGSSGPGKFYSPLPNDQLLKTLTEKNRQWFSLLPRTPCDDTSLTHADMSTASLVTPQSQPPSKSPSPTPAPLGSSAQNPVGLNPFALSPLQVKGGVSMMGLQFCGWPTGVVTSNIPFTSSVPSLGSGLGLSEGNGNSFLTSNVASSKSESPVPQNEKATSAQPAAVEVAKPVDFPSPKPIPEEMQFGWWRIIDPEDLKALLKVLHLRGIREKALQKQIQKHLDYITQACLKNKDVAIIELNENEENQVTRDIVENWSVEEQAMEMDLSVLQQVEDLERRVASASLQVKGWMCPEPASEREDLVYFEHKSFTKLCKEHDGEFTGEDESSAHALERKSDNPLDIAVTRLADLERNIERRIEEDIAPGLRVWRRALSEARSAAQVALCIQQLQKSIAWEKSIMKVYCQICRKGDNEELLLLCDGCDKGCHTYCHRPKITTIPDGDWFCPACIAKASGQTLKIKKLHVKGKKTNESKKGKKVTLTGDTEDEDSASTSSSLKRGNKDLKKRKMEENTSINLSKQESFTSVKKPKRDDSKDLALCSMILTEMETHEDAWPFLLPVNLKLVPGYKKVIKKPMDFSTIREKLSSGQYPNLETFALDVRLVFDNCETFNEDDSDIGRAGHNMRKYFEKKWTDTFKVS

SMILES	activity change, negative = inhibition	Potency
COc1cc(OC)c(OC)cc1/C=C/c1nc2cc3ccccc3cc2c(=O)n1-c1ccc(F)c(Cl)c1	-24% (inactive)	
COc1cc(NC(=O)c2nc3ccccc3nc2C)cc(OC)c1OC	-17.8% (inactive)	
CC(C)(C)c1cc(C(=O)N/N=C/c2ccc([N+](=O)[O-])s2)n[nH]1	-1.13% (inactive)	
C=C(C)C(=O)Nc1cccc(C2=NOC3(C2)C[C@H](C(N)=O)N(C(=O)C(c2ccccc2)c2ccccc2)C3)c1 (stereo partly drawn)		25.1 µM (active)
O=C(CN1CCSCC1)N/N=C/c1ccc(F)cc1		50.1 µM (active)
CC1=C(c2ccc(C)c(C)c2)S(=O)(=O)NC1=NCc1ccccc1Cl	-20.8% (inactive)	
O=C(Nc1cccnc1)c1ccc(Cl)cc1[N+](=O)[O-]	-25.8% (inactive)	
Cn1ccc2cc(S(=O)(=O)N3CCCC(C(=O)NCc4ccccc4F)C3)ccc21 (stereo not drawn)	-3.06% (inactive)	
Cc1cc(F)ccc1NC(=S)NCCc1ccccc1	-10.7% (inactive)	
COc1ccc(CNC(=O)CCN2C(=O)c3ccccc3C2=O)cc1	-3.11% (inactive)	
Fc1ccc(C(Nc2ccc(Cl)c(C(F)(F)F)c2)c2nnc(-c3ccccc3)o2)cc1 (stereo not drawn)	0.454% (inactive)	
Cc1cc2c(cc1C)C(c1cccc(OC(C)C)c1)CC(=O)N2 (stereo not drawn)	-1.89% (inactive)	
O=S(=O)(NCc1ccco1)c1cnc(Cl)c(Cl)c1	1.63% (inactive)	
COc1cccc(-c2nc(S(=O)(=O)c3ccc(C)cc3)c(NCc3ccccc3)o2)c1	17.1% (inactive)	
CC1(C)CC(=O)C(N=Nc2ccc(S(=O)(=O)N3CCCCCC3)cc2)=C(O)C1	-3.64% (inactive)	
O=C(Nc1cc(C(F)(F)F)ccc1Cl)c1ccc2c(c1)CCN2S(=O)(=O)c1ccccc1	-1.09% (inactive)	
CCN(CC)S(=O)(=O)c1ccc2c(c1)N(CC(=O)NCc1ccccc1)C(=O)CS2	4.1% (inactive)	
O=C1CSC(=S)N1/N=C/c1ccc(O)c([N+](=O)[O-])c1		50.1 µM (active)
Cc1ccc(/C=N/NC(=O)c2cc3ccccc3cc2O)o1	-28.4% (inactive)	
COC(=O)c1ccccc1NC(=O)c1cc(-c2ccccc2O)no1	-17.4% (inactive)	
Cc1ccc(CN(C(=O)COc2ccc(Cl)cc2C)C2CCS(=O)(=O)C2)o1 (stereo not drawn)	-27.3% (inactive)	
C/C(=N\NC(N)=S)c1cccnc1	-1.17% (inactive)	
Cc1cc(C)c2oc(C(=O)Nc3ccc(S(=O)(=O)N4CCCCCC4)cc3)cc(=O)c2c1	-12% (inactive)	
O=C(NCc1cccnc1)c1cn(-c2ccccc2)nc1-c1cccs1	5.33% (inactive)	
COc1cc(NC(=O)Cn2nc(-c3ccc(C)c(C)c3)ccc2=O)cc(OC)c1	-3.69% (inactive)	
O=C(NNc1c2ccccc2nc2ccccc12)c1cc2ccccc2cc1O		8.91 µM (active)

SMILES	activity change, negative = inhibition	Potency
CC(=O)N(C)c1ccc(NC(=O)C(F)(F)F)cc1	0.95% (inactive)	
CCOC(=O)c1c(C)[nH]c(C)c1S(=O)(=O)NCC(=O)NCc1cccc(C)c1	-11.8% (inactive)	
CCN1CCN(C(=O)CSc2ccc(C)cc2)CC1	-3.19% (inactive)	
CCOC(=O)c1c(C)[nH]c(CCC(=O)NCCCN2CCN(c3cc(C)ccc3C)CC2)c1C	-32.7% (inactive)	
CC(NC(=O)CCc1cn(Cc2ccccc2Cl)c2ccccc12)c1ccccc1 (stereo not drawn)	-5.03% (inactive)	
CCn1c2ccccc2c2nnc(SCC(=O)O)nc21	-5.77% (inactive)	
Cc1ccc(F)cc1S(=O)(=O)N1CCC(c2nc3ccccc3s2)CC1	0.45% (inactive)	
COc1ccc(C(=O)CSc2c(C(C)C)cnc3c2c(=O)n(C)c(=O)n3C)cc1	-7.25% (inactive)	
O=C(O)c1ccc(N/N=C/c2cn(-c3ccccc3)nc2-c2cccs2)cc1		79.4 µM (active)
CC1Cc2cc(S(=O)(=O)CCC(=O)NCc3ccc(Cl)cc3)ccc2N1C(=O)C1CC1 (stereo not drawn)	-0.78% (inactive)	
CSc1ccc(/C=N/NC(=O)c2cccc(Cl)c2)cc1	-34.9% (inactive)	
COc1ccccc1CNc1ccc(-c2nc(-c3ccccc3C)no2)cc1[N+](=O)[O-]	-15% (inactive)	
CCCN1CCc2nc(N3CCN(C)CC3)ncc2C1	3.12% (inactive)	
CN(NS(=O)(=O)c1cccs1)c1ncc(C(F)(F)F)cc1Cl		56.2 µM (active)
CC(C)(C)c1ccc(OCC(=O)N2CCC(c3nc4ccccc4s3)CC2)cc1	-19.1% (inactive)	
O=C(CSc1ccccc1)Nc1ccc(C(=O)Nc2cccc(O)c2)cc1	3.89% (inactive)	
COc1ccccc1N1CCN(c2ccc(=O)n(CC(=O)NCc3ccc(OC(C)C)cc3)n2)CC1	-12.3% (inactive)	
Cc1ccc(-n2c(SCC(=O)c3ccccc3)nc3c([nH]c4ccccc43)c2=O)cc1	2.93% (inactive)	
c1ccc(CN2CCC(N=C3NN=C(c4ccc5c(c4)OCCO5)CS3)CC2)cc1		39.8 µM (active)
COc1ccccc1CN1CCCC(N2CCN(c3ccc(F)cc3)CC2)C1 (stereo not drawn)	-2.71% (inactive)	
COc1cccc(C2Nc3cccc4cccc(c34)N2)c1		35.5 µM (active)
COc1ccc(-c2noc(CCC(=O)N(C)c3ccccc3C)n2)cc1	6.51% (inactive)	
CN(C)C(=O)c1coc2nc3ccccc3nc12	-3.28% (inactive)	
CCOC(=O)CSC1=Nc2ccccc2C2=NC(CCC(=O)NCc3ccc(F)cc3)C(=O)N12 (stereo not drawn)	0.0886% (inactive)	
Cc1nc(SCCOc2ccc(Cl)cc2)[nH]c(=O)c1Cc1ccccc1	0.0225% (inactive)	
Cc1ccc(C(=O)Nc2nc(-c3ccccc3)ns2)cc1	1.63% (inactive)	

SMILES	activity change, negative = inhibition	Potency
O=C(Cn1ncc2c3ccccc3n(Cc3ccccc3)c2c1=O)NC1CCCCCC1	-0.79% (inactive)	
Cc1sc2nc(CSCC(=O)NC3CCCCC3)[nH]c(=O)c2c1C	9.45% (inactive)	
O=[N+]([O-])c1c(NCCO)cc(Sc2nc3ccccc3s2)c2nonc12	-0.619% (inactive)	
CCCN(C(=O)Cn1ncc2c([nH]c3ccc(C)cc32)c1=O)c1ccccc1C	1.79% [at 57.1 µM] (inactive)	
C=C1c2c(Cl)ccc(O)c2C(O)=C2C(=O)[C@]3(O)C(O)=C(C(N)=O)C(=O)[C@@H](N(C)C)[C@@H]3[C@@H](O)C12 (stereo partly drawn)		2.82 µM (active)
CN(CC1CCCO1)S(=O)(=O)c1ccc(C(=O)Nc2ccc([N+](=O)[O-])cc2)cc1 (stereo not drawn)	-21.8% (inactive)	
COc1cccc(C(=O)Nc2ccc(N3CCN(C(=O)c4ccco4)CC3)cc2)c1	-12.1% (inactive)	
COc1ccccc1CN1CCN(Cc2cc(OC)c(OC)cc2OC)CC1		50.1 µM (active)
COc1cc(C)cc(CN2CCC(Cc3ccccc3)CC2)c1O	-25.9% (inactive)	
CCc1ccc(NC(=O)c2nn(-c3ccc(C)cc3)c(=O)n(C)c2=O)cc1	-15.6% (inactive)	
CCCCn1cc(S(=O)(=O)c2ccc(OCC)cc2)c(=O)c2cc(OC)c(OC)cc21	-34.9% (inactive)	
CC(C)(C)N(CC#CCC(O)(c1ccccc1)C1CCCC1)CCO (stereo not drawn)		79.4 µM (active)
COc1ccc(N2CCN(Cc3nnc(-c4ccccc4)o3)CC2)cc1	-35.9% (inactive)	
COc1ccc(-c2nc(CN3CCC(C(=O)NCCN(CC(C)C)CC(C)C)CC3)c(C)o2)cc1OC	-14.9% (inactive)	
Cc1cccc(N2CCN(c3ccc(C(=O)O)cc3NC(=O)c3ccccc3F)CC2C)c1 (stereo not drawn)		56.2 µM (active)
CSC1=N/C(=C\C=C\c2cccs2)C(=O)S1		11.2 µM (active)
COc1ccc2ccccc2c1/C=N/NC(=O)c1cc(C)[nH]n1	-26% (inactive)	
COc1ccccc1-c1nnc(NC(=O)c2cccc(N3C(=O)CCC3=O)c2)o1		25.1 µM (active)
COc1cccc(CNCCSc2nnnn2C)c1OCc1ccccc1Cl	-22% (inactive)	
Cc1ccccc1NC(=O)Cn1c(=O)n(CCc2ccccc2)c(=O)c2ccccc21	1.27% (inactive)	
COc1cccc(OC)c1OCCN1CCN(C(=O)c2ccco2)CC1	-6.15% (inactive)	
O=C(Nc1nc2c(s1)CCCC2)c1ccccc1F	-17.9% (inactive)	
COc1cccc(OCC(O)CN2CCN(CCO)CC2)c1 (stereo not drawn)	3.99% (inactive)	
CCCOc1cccc(C(=O)Nc2cccc(NC(=O)c3ccc(C(C)(C)C)cc3)c2)c1	-1.31% (inactive)	
COc1ccc2ccccc2c1CNc1nnnn1C	-10.5% (inactive)	
CCOc1ccccc1C(=O)Nc1ccc(S(=O)(=O)N2CCCCC2c2cccnc2)cc1 (stereo not drawn)	0.817% (inactive)	

SMILES	activity change, negative = inhibition	Potency
NC(=O)CSc1nnc(NC(=O)c2ccc3ccccc3c2)s1	5.1% (inactive)	
COc1ccc(Cc2nc3ccc(C(=O)NCc4ccccc4C)cc3o2)cc1	0.109% (inactive)	
Cc1ccccc1OCC(=O)Nc1nnc(S(=O)(=O)N2CCCC2)s1		inactive and 3.55 µM (active)
CCOc1ccc(N(Cc2ccccc2)C(=O)c2nc(S(C)(=O)=O)ncc2Cl)cc1	-21.6% (inactive)	
Cc1ccccc1CCNC(=O)C1CCN(c2nc3ccccc3nc2C(F)(F)F)CC1	-0.372% (inactive)	
CCN1C(=O)/C(=C2\SC(N3CCCCC3)=NC2=O)c2ccccc21		39.8 µM (active)
O=C(CCS(=O)(=O)c1ccccc1)NC1CCCC1	-1.71% (inactive)	
Clc1cccc(CN2COc3c(cc(Cl)c4cccnc34)C2)c1		28.2 µM (active)
O=C(O)c1n[nH]nc1-c1ccccc1		56.2 µM (active)
CCOc1cccc(C(=O)Nc2nnc(S(=O)(=O)N(C)c3ccc(C)cc3)s2)c1	-2.91% (inactive)	
Cc1ccc(-c2nn(CCC(=O)Nc3ccc(Cl)c(Cl)c3)c(=O)c3ccccc23)cc1	-11.8% (inactive)	
Cc1cccc(NC(=S)NCc2ccc3[nH]c4c(c3c2)CCCC4)c1		39.8 µM (active)
Cc1cc(NC(=O)c2cccc(Cl)c2)ccc1-c1cc2ccccc2oc1=O	5.75% (inactive)	
COc1cc(Cl)c(C)cc1NC(=O)CCc1nc2cccnc2n1Cc1cccs1	-18% (inactive)	
CC(C)(C)c1ccc(OC2=CS(=O)(=O)c3ccccc32)cc1	3.61% (inactive)	
CCOc1ccc(S(=O)(=O)c2cn(Cc3ccccc3)c3ccc(OCC)cc3c2=O)cc1	-2.47% (inactive)	
Cn1c(COc2ccc(Cl)cc2)nc2ccccc2c1=O		50.1 µM (active)
Cc1nc2ccc(S(=O)(=O)N(CC(=O)Nc3ccc(F)cc3)Cc3ccccc3)cc2s1	-13% (inactive)	
O=C(O)c1ccc2c(c1)N(Cc1ccc(F)cc1)C(=O)c1ccccc1S2=O (stereo not drawn)	4.07% (inactive)	
COc1ccc(CNC(=O)c2cc3c(s2)-c2ccccc2OC3)cc1	1.59% (inactive)	
COc1c(Cl)cc(C(=O)N(Cc2ccccc2F)C2CCS(=O)(=O)C2)cc1Cl (stereo not drawn)	-9.74% (inactive)	
COc1cccc(Cn2cnc3c([N+](=O)[O-])c(C)c(C)cc32)c1	-22.6% (inactive)	
CCCn1c2ccccc2c2cnn(CC(=O)N3CCCC(C(=O)OCC)C3)c(=O)c21 (stereo not drawn)	2.57% (inactive)	
O=C(NNS(=O)(=O)c1ccc(F)cc1)c1cnccn1		79.4 µM (active)
CCc1nn(CC(=O)N2CCN(c3ccc(Cl)cc3)CC2)c(=O)c2cc3occc3n12	-29.9% (inactive)	
